Test results: the supplement of paper PMC6897291
Where a name gives a salt, the structure may show the parent alone.

system: U-2932; assay: growth inhibition by drug plus 177Lu-lilotomab satetraxetan (1 - RLU/untreated control) (fraction); higher = stronger inhibition; details: 1000 nM; time (day): 6; 177Lu-lilotomab satetraxetan 1 ug/ml
In short: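 Growth inhibition was calculated from RealTime-Glo RLU against untreated no-drug wells. Values equal 1 − RLU/mean of 48 untreated no-drug wells per plate, read daily from day 3 after 1 h at 37°C. RIVA and U-2932 cells, with or without 18 h pretreatment by a radiolabelled anti-CD37 antibody conjugate (~600 MBq/mg; 0.5 µg/ml RIVA, 1 µg/ml U-2932), were washed and plated at 3,000 cells/well on compound-printed plates at 10/100 nM (RIVA) or 10/1,000 nM (U-2932).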

In order of falling “growth inhibition by drug plus 177Lu-lilotomab satetraxetan” value:
1. COc1cccc2c1C(=O)c1c(O)c3c(c(O)c1C2=O)C[C@@](O)(C(=O)CO)C[C@@H]3O[C@H]1C[C@H](N)[C@H](O)[C@H](C)O1 [Doxorubicin (Adriamycin)]  0.99
2. CC(C)c1ccc(Cn2ccc3c4c(N)nc(NC5CC5)nc4ccc32)cc1  0.989
3. CCC1=C[C@@H]2CN(C1)Cc1c([nH]c3ccccc13)[C@@](C(=O)OC)(c1cc3c(cc1OC)N(C)[C@H]1[C@@](O)(C(=O)OC)[C@H](OC(C)=O)[C@]4(CC)C=CCN5CC[C@]31[C@@H]54)C2 [Vinorelbine (Navelbine)]  0.988
4. CC(C)[C@H](C(=O)Nc1ccc(C(=O)NO)cc1)c1ccccc1  0.985
5. CC(C)(C)c1[nH]cnc1/C=c1\[nH]c(=O)/c(=C/c2ccccc2)[nH]c1=O [NPI-2358 (Plinabulin)]  0.984
6. CCN(CC)C(=S)SSC(=S)N(CC)CC [Disulfiram (Antabuse)]  0.983
7. CCc1c2c(nc3ccc(OC(=O)N4CCC(N5CCCCC5)CC4)cc13)-c1cc3c(c(=O)n1C2)COC(=O)[C@]3(O)CC [Irinotecan HCl Trihydrate (Campto)]  0.98
8. COc1ccc(S(=O)(=O)Nc2cccnc2Nc2ccc(O)cc2)cc1  0.956
9. Nc1ccn([C@@H]2O[C@H](CO)[C@@H](O)[C@@H]2O)c(=O)n1 [Cytarabine]  0.89
10. Nc1nc(Nc2ccc(S(N)(=O)=O)cc2)nn1C(=O)c1c(F)cccc1F  0.719
11. C#Cc1cccc(Nc2ncnc3cc(OCCOC)c(OCCOC)cc23)c1 [Erlotinib HCl]  0.685
12. S=C(NCc1ccc2c(c1)OCO2)N1CCN(c2ncnc3c2oc2ccccc23)CC1 [Amuvatinib (MP-470)]  0.561
13. Nc1cccc2c1C(=O)N(C1CCC(=O)NC1=O)C2=O (stereo not drawn) [Pomalidomide]  0.472
14. COc1cc(Nc2ncc3c(n2)-c2ccc(Cl)cc2C(c2c(F)cccc2OC)=NC3)ccc1C(=O)O [MLN8237 (Alisertib)]  0.459
15. C[C@]12CCC(=O)C=C1CC[C@@H]1[C@@H]2[C@@H](O)C[C@@]2(C)[C@H]1CC[C@]2(O)C(=O)CO [Hydrocortisone (Cortisol)]  0.362
16. Nc1ncn([C@@H]2O[C@H](CO)[C@@H](O)[C@H]2O)c(=O)n1 [Azacitidine (Vidaza)]  0.324
17. Cc1cc(Nc2cc(N3CCN(C)CC3)nc(/C=C/c3ccccc3)n2)n[nH]1  0.323
18. COc1ccc2c3n(c(=NC(=O)c4cccnc4)nc2c1OC)CCN3  0.278
19. O=c1[nH]cc(F)c(=O)[nH]1 [Adrucil (Fluorouracil)]  0.275
20. CC/C(=C(\c1ccccc1)c1ccc(OCCN(C)C)cc1)c1ccccc1 [Tamoxifen Citrate (Nolvadex)]  0.27
21. Cc1[nH]c(/C=C2\C(=O)Nc3ccc(S(=O)(=O)N(C)c4cccc(Cl)c4)cc32)c(C)c1C(=O)N1CCN(C)CC1  0.249
22. Cc1ccc(S(=O)(=O)C=CC#N)cc1  0.225
23. COc1cc2nccc(Oc3ccc(NC(=O)NC4CC4)c(Cl)c3)c2cc1C(N)=O [E7080 (Lenvatinib)]  0.201
24. Nc1nc(F)nc2c1ncn2[C@@H]1O[C@H](CO)[C@@H](O)[C@@H]1O [Fludarabine (Fludara)]  0.185
25. O=C(NCCS(=O)(=O)c1ccc(C(F)(F)F)cn1)c1ccc(Cl)cc1  0.179
26. CC(=O)O[C@]1(C(C)=O)CC[C@H]2[C@@H]3C=C(C)C4=CC(=O)CC[C@]4(C)[C@H]3CC[C@@]21C [Megestrol Acetate]  0.163
27. Cn1cc(C2=C(c3ccc(Cl)cc3Cl)C(=O)NC2=O)c2ccccc21  0.146
28. COc1cc(OC2CCN(C)CC2)ccc1Nc1ncc2c(n1)n(C1CCCC1)c(=O)n2C  0.128
29. O=C(O[C@@H]1Cc2c(O)cc(O)cc2O[C@@H]1c1cc(O)c(O)c(O)c1)c1cc(O)c(O)c(O)c1 [(-)-Epigallocatechin gallate]  0.127
30. CN(C)c1nc(N(C)C)nc(N(C)C)n1 [Altretamine (Hexalen)]  0.121
31. c1ccc(-c2nn3c(c2-c2ccnc4cc(OCCN5CCOCC5)ccc24)CCC3)nc1  0.121
32. CCc1cncnc1N1CCN(Cc2nc3ccc(C(F)(F)F)cc3[nH]2)CC1  0.0567
33. COc1cc2ncnc(Nc3cccc(Br)c3)c2cc1OC  0.0515
34. N#Cc1ccc(C(c2ccc(C#N)cc2)n2cncn2)cc1 [Letrozole]  0.0441
35. Cc1ccc(-c2cc(C(F)(F)F)nn2-c2ccc(S(N)(=O)=O)cc2)cc1 [Celecoxib]  0.0432
36. CN(N=O)C(=O)N[C@@H](C=O)[C@@H](O)[C@H](O)[C@H](O)CO [Streptozotocin (Zanosar)]  0.0347
37. CC(=O)c1c(C)c2cnc(Nc3ccc(N4CCNCC4)cn3)nc2n(C2CCCC2)c1=O  -0.0632
38. N#CC[C@H](C1CCCC1)n1cc(-c2ncnc3[nH]ccc23)cn1  -0.122
